VDR inh – inhibitors of human vitamin D receptor; VDR-SRC2-3 peptide fluorescence polarization, 2 h; AID 504847; Potency, µM, without a hit: max response, negative = inhibition, actives largely listed as inhibitors; actives 0.93% (n = 400,000); also: potency is read from the fitted curve at half-maximal effect; % is scaled to controls: 0 for no effect and ±100 for the full control effect
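Measured by FP: displacement of SRC2-3 coactivator peptide from VDR by library compounds, following a two-hour ambient incubation.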
uPA generation – blocks generation of uPA at the cell surface | cell surface uPA generation assay, qHTS | Potency, µM (highest dose often 38.3 µM), without a hit: at the top dose activity change, negative = inhibition, usual class: inhibitors | actives 0.31% (n = 330,000) | AID 540303; active = well fitted inhibition curve with a large enough effect; inconclusive = small, poorly fitted or top-dose-only effect; inactive = no such curve, though single readings can be large or run the other way; tested in mouse RAW 264.7 cells; also: potency is read from the fitted curve at half-maximal effect; % is scaled to controls: 0 for no effect and ±100 for the full control effect; nearly all actives have a fitted effect of over 55% in size
TSHR antagonist – blocks TSH signaling through the human TSH receptor; TSHR-expressing cells, TSH-stimulated cAMP HTRF, 2 h; stronger effect = lower value; activity change, negative = inhibition, % at 11.5 µM; actives 0.2% (n = 330,000);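 active = activity change below a set negative limit, meaning inhibition stronger than a set level, cut at about -70% in these data; inconclusive = activity change between two set negative limits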; also: % is scaled to controls: 0 for no effect and ±100 for the full control effect
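TSHR-expressing cells, 200/well, pre-treated with compound, then stimulated with EC80 TSH (4nM final) for 2 hours at 37 deg C. cAMP measured by competitive HTRF: anti-cAMP cryptate antibody in lysis buffer plus cAMP-d2, read after 30 minutes at room temperature.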
PLK1 PBD block – blocks phosphopeptide binding to human PLK1 polo-box domain; Plk1 PBD binding of FITC phosphopeptide, fluorescence polarization; Potency, µM, for the others: max response, negative = inhibition, most hits filed as inhibitors; actives 2.8% (n = 360,000); also: potency is read from the fitted curve at half-maximal effect; series mostly up to about 57 µM; % is scaled to controls: 0 for no effect and ±100 for the full control effect; nearly all actives have a fitted effect of over 65% in size
Target sequence (P53350 whole entry, looked up, the tested form may be a part): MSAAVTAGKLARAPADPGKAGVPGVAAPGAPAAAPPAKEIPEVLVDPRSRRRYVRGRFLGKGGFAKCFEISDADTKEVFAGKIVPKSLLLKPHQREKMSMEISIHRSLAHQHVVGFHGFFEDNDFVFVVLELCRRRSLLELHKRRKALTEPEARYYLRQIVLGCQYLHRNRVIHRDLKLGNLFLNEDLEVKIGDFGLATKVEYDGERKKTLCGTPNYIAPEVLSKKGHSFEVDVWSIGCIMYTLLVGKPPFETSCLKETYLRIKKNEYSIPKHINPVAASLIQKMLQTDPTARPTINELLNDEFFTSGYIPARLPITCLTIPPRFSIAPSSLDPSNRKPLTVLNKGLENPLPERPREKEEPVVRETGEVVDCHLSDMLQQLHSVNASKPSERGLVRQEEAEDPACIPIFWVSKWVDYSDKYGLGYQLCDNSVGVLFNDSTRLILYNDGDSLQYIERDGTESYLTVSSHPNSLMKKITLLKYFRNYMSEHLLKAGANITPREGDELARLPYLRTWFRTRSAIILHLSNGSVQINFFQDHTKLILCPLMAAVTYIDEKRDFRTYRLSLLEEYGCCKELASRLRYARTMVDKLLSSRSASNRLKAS
PTAP TSG101 blk – blocks PTAP/TSG101 interaction to inhibit HIV-1 budding. Q99816. Fluorescence polarization, FITC-PTAP peptide / Tsg101 binding. Potency, µM (doses to about 115 µM), inactives show at the highest dose activity change, negative = inhibition, actives largely listed as inhibitors. 340,000 tested, under 10 active. AID 493005; active = well fitted inhibition curve with a large enough effect in the main read-out, with a control signal flat, not every such curve was filed as active; inconclusive = small, poorly fitted or top-dose-only effect, or effect the other way, or a change in a side signal; inactive = no such curve, though single readings can be large or run the other way; also: potency is read from the fitted curve at half-maximal effect; % of control where 0% means no effect
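Steps: Tsg101 binding domain dispensed (10 uM final), compounds pinned in DMSO, FITC-labeled PTAP-motif peptide added (50 nM final); after 20 min binding at room temperature, polarization measured.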
TbPYK inh – confirmation of Trypanosoma brucei pyruvate kinase inhibitors; recombinant TbPYK, Kinase-Glo ATP luminescence; actives 67% (n = 890); Potency, µM (titrated, usually from 76.9 µM), inactives show at the highest dose activity change, negative = inhibition, usual class: inhibitors; shares compounds with PLK1 PBD block; also: potency is read from the fitted curve at half-maximal effect; % is scaled to controls: 0 for no effect and ±100 for the full control effect; nearly all actives have a fitted effect of over 70% in size
TbPYK orthogonal – TbPYK inhibition, orthogonal confirmation | AID 720584 | recombinant TbPYK, ADP-Glo luminescence, 60 min | shares compounds with PLK1 PBD block | Potency, µM (doses to about 76.9 µM), inactives show at the top dose activity change, negative = inhibition, hits mostly inhibitors | actives 62% (n = 890); also: potency is read from the fitted curve at half-maximal effect; % is scaled to controls: 0 for no effect and ±100 for the full control effect; nearly all actives have a fitted effect of over 75% in size
Active calls of the source: *. Hits are enriched below; roughly 3.1% of the tested compounds scored in any of these assays. Unless noted, calls follow the shape of the dose curve; as a rule, active = well fitted curve in the direction sought with a large enough effect; inconclusive = small, poorly fitted or top-dose-only effect, or another doubt; inactive = no such curve, though single readings can be large; an effect the other way counts as inactive or inconclusive.

`Cc1nc(NC(=O)c2ccco2)sc1C(=O)O` gave VDR inh -0.1%, uPA generation 8.3%, TSHR antagonist -9.4, PLK1 PBD block -4.5%, PTAP TSG101 blk -6.6%, TbPYK inh 20µM* and TbPYK orthogonal -9.5%.
CC(C)Sc1nnc(CNC(=O)C23CC4CC(CC(C4)C2)C3)n1C1CCCCC1 was read as VDR inh 1.7%, uPA generation 4.4%, TSHR antagonist -12.7, PLK1 PBD block -4.1%, PTAP TSG101 blk 0.4%, TbPYK inh 5.62µM* and TbPYK orthogonal 11.2µM*.
O=c1cc(O)n(-c2ccccc2)c(=S)[nH]1 was read as VDR inh -21.8%, uPA generation 0.9%, TSHR antagonist -7.5, PLK1 PBD block 3.36µM*, PTAP TSG101 blk -0.2%, TbPYK inh inconclusive and TbPYK orthogonal -20.7%.
For CCCCC(=O)N(Cc1ccc2c(c1)OCO2)Cc1nc2ccccc2c(=O)[nH]1 the results were VDR inh inconclusive, uPA generation -0.5%, TSHR antagonist -11.7, PLK1 PBD block 6.7µM*, PTAP TSG101 blk -5.9%, TbPYK inh 7.4% and TbPYK orthogonal 2.2%.
Cc1onc(-c2ccccc2)c1C(=O)OCC(=O)c1ccc(F)cc1 was read as PLK1 PBD block 3.1%.
Screening O=c1c2ccccc2nc(N/N=C/c2ccc(O)cc2)n1O returned VDR inh 0.1%, uPA generation -4.2%, TSHR antagonist 3.8, PLK1 PBD block inconclusive and PTAP TSG101 blk -1.0%.
For Cc1ccc(CN(C(=O)COc2ccc(Cl)c(C)c2)C2CCS(=O)(=O)C2)o1 (centres undefined) the results were VDR inh 0.7%.
O=S(=O)(NCCC(c1ccc(F)cc1)c1ccco1)c1ccccc1 (centres undefined) was read as VDR inh inconclusive, uPA generation 2.8%, TSHR antagonist -4.1, PLK1 PBD block 21.2µM*, PTAP TSG101 blk -8.3%, TbPYK inh -3.1% and TbPYK orthogonal -5.3%.
`COc1cc(COc2cc(N)c(Cl)cc2C(=O)CCC2CCN(CCNS(C)(=O)=O)CC2)cc(OC)c1` gave VDR inh 0.2%.
CCCCN(CCCC)C(=O)c1sc2nc(N3CCOCC3)c3c(c2c1N)CCCC3 was read as VDR inh inconclusive, uPA generation 15.0%, TSHR antagonist -6.2, PLK1 PBD block 29.9µM*, PTAP TSG101 blk -2.0%, TbPYK inh 1.58µM* and TbPYK orthogonal 3.16µM*.
`CCOC(=O)/C(C#N)=C/c1cc2cc(C)c(C)cc2nc1Cl` gave VDR inh -14.8%, uPA generation -4.7%, TSHR antagonist -2.0, PLK1 PBD block -6.9% and PTAP TSG101 blk -4.1%.
Screening NC(=O)c1sc2nc(N3CCOCC3)c3c(c2c1N)CCCC3 returned VDR inh -14.3%, uPA generation 5.8%, TSHR antagonist 0.5, PLK1 PBD block 26.7µM*, PTAP TSG101 blk 1.7%, TbPYK inh 11.2µM* and TbPYK orthogonal 10µM*.
CCn1nnnc1-c1ccc(OC)c(S(=O)(=O)Nc2ccccc2OC)c1 was read as PLK1 PBD block -1.5%.
Screening O=C(CCN1C(=O)c2ccccc2Sc2ncccc21)Nc1ccc(F)cc1F returned VDR inh 4.5%.
Screening O=C1C=CC(=O)N1c1cccc(-c2ccccc2)c1 returned VDR inh 44.7µM*, uPA generation -11.9%, TSHR antagonist -37.5, PLK1 PBD block 2.67µM*, PTAP TSG101 blk 2.6%, TbPYK inh 3.98µM* and TbPYK orthogonal 7.94µM*.
`O=c1cc(NCc2ccccc2)[nH]c(=O)[nH]1` gave VDR inh -1.6%, uPA generation -1.2%, PLK1 PBD block 5.1%, PTAP TSG101 blk 1.5%, TbPYK inh inconclusive and TbPYK orthogonal inconclusive.
`COc1cccc(/C=N/N2C(=O)CSC2=S)c1O` gave VDR inh inconclusive, uPA generation -0.1%, TSHR antagonist -7.7, PLK1 PBD block inconclusive, PTAP TSG101 blk -2.1%, TbPYK inh inconclusive and TbPYK orthogonal inconclusive.
`O=C(Cn1cc(S(=O)(=O)Cc2ccc([N+](=O)[O-])cc2)c2ccccc21)N1CCOCC1` gave VDR inh 4.6%, uPA generation 1.4%, TSHR antagonist -3.4, PLK1 PBD block -22.2%, PTAP TSG101 blk 1.2%, TbPYK inh 15.8µM* and TbPYK orthogonal 25.1µM*.
`O=[N+]([O-])c1ccccc1C=NNC(=S)NN=Cc1ccccc1[N+](=O)[O-]` gave VDR inh -4.4%, uPA generation -10.0%, PLK1 PBD block -13.4% and PTAP TSG101 blk -4.6%.
`Cc1ccc(N2CC(C(=O)Nc3nnc(SCC(=O)NCC4CCCO4)s3)CC2=O)cc1C` (centres undefined) gave VDR inh -22.4%, uPA generation inconclusive, TSHR antagonist 5.5 and PLK1 PBD block -7.4%.
Screening Cc1[nH]c2ccccc2c1C1=CC(=O)C=CC1=O returned VDR inh 28.2µM*, uPA generation -14.0%, PLK1 PBD block 3.36µM*, PTAP TSG101 blk -6.6%, TbPYK inh 0.562µM* and TbPYK orthogonal 2.82µM*.
For C[C@H]1CCC/C=C/[C@@H]2C[C@H](O)C[C@H]2[C@H](O)[C@H](S(=O)c2ccc(O)cc2)CC(=O)O1 (some centres undefined) the results were VDR inh inconclusive, uPA generation -8.2%, PLK1 PBD block 10.6µM*, PTAP TSG101 blk -6.3%, TbPYK inh 17.8µM* and TbPYK orthogonal 12.6µM*.
`CN(C)C(CNC(=O)C1CCN(S(=O)(=O)c2cc(Cl)ccc2Cl)CC1)Cc1ccccc1` (centres undefined) gave VDR inh -9.5%, uPA generation -9.4%, PLK1 PBD block -12.4% and PTAP TSG101 blk -5.0%.
O=C1CSC(=S)N1N=Cc1c(O)ccc2ccccc12 was read as VDR inh inconclusive, uPA generation 1.4%, PLK1 PBD block -10.3%, PTAP TSG101 blk 4.5%, TbPYK inh inconclusive and TbPYK orthogonal 15.8µM*.
Screening CCc1cccc(C)c1NC(=O)C(NS(=O)(=O)c1ccc2c(c1)CCC(=O)N2)c1ccccc1 (centres undefined) returned VDR inh -12.2%.
Screening CN(C)/C=C1/C(=O)N(c2ccc([N+](=O)[O-])cc2)N=C1c1ccccc1 returned TSHR antagonist -24.0.
